The whole screen tested about 190,000 compounds, of which about 3,100 (1.6%) were called active. This is one part of a sample in which actives are shown more often than they occur. Unmarked numbers belong to inactive results. Cut-off read from the data, not from the text of the source: active = fold change above about 3.3; inconclusive = no clear call, values can overlap the other calls; inactive = below that.
Assay: NF-kB upregulation, human neuronal cells – cell-based, HTS, primary screen (AID 1239)
Details: NF-kB reporter expression, at 12.5 µM, active compounds read high
For `O=C(O)c1ccc(NC(=O)c2cccs2)cc1`, the fold change was 1.13.
`Cc1ccccc1NCC(=O)N/N=C\c1ccc([N+](=O)[O-])s1` gave a fold change of 0.63.
Compound `O=c1[nH]n(-c2ccc([N+](=O)[O-])cc2)c(=O)c2ccccc12` has a fold change of 1.
For `Cc1cc(C)n(CCNCc2c(C(=O)N3C[C@@H](C)O[C@@H](C)C3)nc3ccc(Cl)cn23)n1`, the fold change was 0.98.
In the case of `Cc1ccc(NC(=O)Nc2ccc3oc(C)nc3c2)cc1`, the fold change is reported as 5.03 (active).
`Cc1cc(C)nc(N2CCC(C(=O)Nc3ccc4c(c3)OCCO4)CC2)n1` gave a fold change of 1.22.
`O=C(Nc1cccn(Cc2ccccc2Cl)c1=O)NC1CCCCC1` gave a fold change of 1.26.
In the case of `O=C(Nc1ccc2c(c1)OCCO2)c1ccc(Cl)c(S(=O)(=O)N2CCCCC2)c1`, the fold change is reported as 0.9.
Compound `COc1ccc(-c2csc(NC(=O)CCCc3cccs3)n2)cc1` has a fold change of 0.87.
For `CCOC(=O)/C(=N\Nc1ccccc1Cl)N(C)C1CCS(=O)(=O)C1` (stereo not drawn), the fold change was 0.99.
In the case of `c1ccc(Nc2nc(-c3ccncc3)cs2)nc1`, the fold change is reported as 7.4 (active).
For `Cc1ccc(Nc2nc(-c3ccc(O)cc3O)cs2)nc1`, the fold change was 5.35 (active).
`NC(=O)c1ccc(NC(=O)COC(=O)C(Cc2ccccc2)NC(=O)c2ccccc2)cc1` (stereo not drawn) gave a fold change of 0.99.
For `O=C(Nc1ccc(Oc2ccccc2)cc1)c1ccco1`, the fold change was 4.89 (active).
In the case of `O=C(/C=C/c1ccc2c(c1)OCO2)NCc1ccc(F)cc1`, the fold change is reported as 1.46.
With `CSCC(=O)N1CCCC(C(=O)c2cc(F)ccc2F)C1` (stereo not drawn) the fold change was 1.18.
For `COc1ccccc1N(C)S(=O)(=O)c1ccc(Cl)c(C(=O)N2CCC(C(N)=O)CC2)c1`, the fold change was 1.12.
For `COc1cc(C(=O)NCc2ccc(-n3cccc3)cc2)cc(OC)c1OC`, the fold change was 1.25.
For `Cc1nn(-c2ccc([N+](=O)[O-])cc2)c(N)c1-c1ccccc1`, the fold change was 6.64 (active).
`CCc1cc2c(=O)c(-c3ccc(F)cc3)c(C(F)(F)F)oc2cc1OCC(=O)O` showed a fold change of 1.1.
`COn1c(-c2ccc(Cl)cc2Cl)nc2ncccc21` gave a fold change of 1.29.
In the case of `CC(=O)c1sc(NC(=O)c2cccc3ccccc23)nc1C`, the fold change is reported as 0.7.
`COc1ccc(-n2c(C)cc(C(=O)CSc3nnc(-c4cccs4)o3)c2C)cc1` showed a fold change of 0.93.
In the case of `CCn1c(/C=C/c2ccc([N+](=O)[O-])o2)nc2ccccc2c1=O`, the fold change is reported as 4.02 (active).
With `CCOC(=O)CSc1nnc(-c2ccc([N+](=O)[O-])cc2)o1` the fold change was 1.11.
With `CC(NC(=O)Nc1ccc2c(c1)OCO2)c1ccncc1` (stereo not drawn) the fold change was 1.61.
In the case of `NC(N)=Nc1nc2ccc(Br)cc2c(=O)[nH]1`, the fold change is reported as 3.87 (active).
`CCOC(=O)CCCNC(=O)COC(=O)/C=C/c1ccc2c(c1)OCO2` showed a fold change of 1.06.
For `CCOC(=O)c1c(NC(=O)C2CC=CCC2C(=O)O)sc(C)c1CC` (stereo not drawn), the fold change was 0.88.
In the case of `COc1cc(/C=N/NC(=O)c2cc(C)n(-c3ccc(F)cc3)c2C)cc(OC)c1O`, the fold change is reported as 1.02.
`N#C/C(=C\c1ccc(-c2cccc([N+](=O)[O-])c2)o1)C(=O)NCCN1CCOCC1` showed a fold change of 1.14.
With `COc1ccc(-c2nnc(SCC(=O)c3cccs3)o2)c(OC)c1` the fold change was 5.16 (active).
`CCOc1ccc2nc(SC(CC)C(=O)Nc3cc(C)on3)sc2c1` (stereo not drawn) showed a fold change of 0.94.
In the case of `Cc1cccc(NC(=O)Nc2ccc3c(c2)OCO3)n1`, the fold change is reported as 4.19 (active).
`O=c1oc2c(CN3CCCCC3)c(O)ccc2c2c1CCCCC2` showed a fold change of 1.01.
`O=C(CSc1nc2ccc(Nc3nc(N4CCOCC4)nc(N4CCOCC4)n3)cc2s1)NCc1ccco1` gave a fold change of 1.02.
Compound `COc1ccc(C2COC(=O)C2=N)c(NC(=O)c2ccccc2)c1` (stereo not drawn) has a fold change of 1.02.
Compound `O=C(NCCc1ccccc1)c1ccc(OCCOc2ccccc2)cc1` has a fold change of 1.27.
Compound `COc1ccc(-c2noc(CSc3ccc(C)cc3)n2)cc1` has a fold change of 1.04.
In the case of `COc1cccc(C(=O)Nc2ccc(NC(=O)c3ccco3)cn2)c1`, the fold change is reported as 1.03.
With `COc1ccccc1N1CCN(C(=O)c2cc(-c3ccc(Br)cc3)on2)CC1` the fold change was 1.31.
In the case of `COC(=O)Cc1ccc(Oc2ncc(C(F)(F)F)cc2Cl)cc1`, the fold change is reported as 1.13.
For `CCc1nnc(NC(=O)CCCSc2nc3ccccc3[nH]2)s1`, the fold change was 1.01.
Work on `O=C(COc1cccc2ccccc12)Nc1cc(S(=O)(=O)N2CCOCC2)ccc1N1CCOCC1` yielded a fold change of 0.47.
`Cc1cc(OCC(=O)NC2CCN(C)CC2)ccc1[N+](=O)[O-]` showed a fold change of 0.99.
`O=C(N/N=C/c1cc2c(cc1Br)OCO2)C1COc2ccccc2O1` (stereo not drawn) gave a fold change of 1.55.
For `CC1(C)C2CC=C(/C=N/NC(=O)C3CC3)C1C2` (stereo not drawn), the fold change was 1.13.
Compound `COCCSc1nnc(NC(=O)c2cc(OC)c(OC)cc2[N+](=O)[O-])s1` has a fold change of 1.11.
Work on `O=C(N/N=C/C=C/c1ccco1)c1cccs1` yielded a fold change of 1.09.
`Cc1ccc(-c2cc(C(=O)N3CCc4ccccc4C3)no2)cc1` gave a fold change of 1.06.
Compound `Clc1ccc(-c2nnc(SCc3nc4ccccc4s3)o2)cc1` has a fold change of 1.18.
Work on `CSc1ccc(CN(C)CC(=O)NCc2ccc(F)cc2)cc1` yielded a fold change of 1.02.
Work on `c1ccc2c(NC3C4CC5CC(C4)CC3C5)nc(N3CCOCC3)nc2c1` (stereo not drawn) yielded a fold change of 0.99.
Work on `COc1ccc(-c2cc(C(=O)NCCCn3ccnc3)no2)cc1` yielded a fold change of 1.83.
In the case of `CCN1CCN(C(=O)CN(C)S(=O)(=O)c2ccc3ccccc3c2)CC1`, the fold change is reported as 1.
In the case of `CCN1CCN(Cc2nc3c(c(=O)n(C)c(=O)n3C)n2CC(=O)c2ccccc2)CC1`, the fold change is reported as 2.25.
With `Cc1c(NC(=O)CSc2cccc3cccnc23)c(=O)n(-c2ccccc2)n1C` the fold change was 7.73 (active).
For `CC(C)C(=O)Nc1ccc2c(c1)oc1ccccc12`, the fold change was 4.71 (active).
With `CCN(CC)CCNc1nc(-c2ccc(OC(F)F)cc2)c(C)s1` the fold change was 0.94.
With `O=C(NC(=S)Nc1ccc(S(=O)(=O)Nc2ncccn2)cc1)c1cccc(Br)c1` the fold change was 0.92.
`Cc1cc(C(=O)N/N=C\C(Br)=C\c2ccccc2)c(C)o1` showed a fold change of 1.27.
`COc1ccccc1Cn1c(C)nnc1-c1cnn(C)c1N` showed a fold change of 1.41.
For `COc1ccc(Nc2ncc(F)c(N3CCOCC3)n2)cc1`, the fold change was 3.96 (active).
With `COc1ccc2nc(Nc3nc(-c4ccncc4)cs3)sc2c1` the fold change was 1.6.
With `O=C(Nc1nc2ccccc2s1)c1ccc2c(c1)OCO2` the fold change was 7.05 (active).
Work on `O=C(NCc1ccccc1)[C@H]1C[C@@H]1[C@H](NP(=O)(c1ccccc1)c1ccccc1)c1ccccc1` yielded a fold change of 0.77.
With `CCOC(=O)CSC1=N/C(=C/c2ccc(-n3cncn3)cc2)C(=O)N1C(C)=O` the fold change was 4.34 (active).
In the case of `O=C(Nc1ccc(F)cc1)N1CCN(c2ccc(F)cc2)CC1`, the fold change is reported as 1.12.

Reference: PubChem BioAssay AID1239 (SRMLSC, 2008)
